From PubChem BioAssay (EPA / NIEHS) come the findings set out here.

Experiment [1] is described as follows: CCTE_Shafer_MEA_acute_network_burst_percentage: CCTE's Neural Acute Assay for Percentage of Network Bursts, Shafer Lab (AID 2284022).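 Note: curves fitted for loss so actives lower network burst percentage.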 An outline of the steps: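 Rat cortical cultures, DIV 13/15; 20 min equilibration, 40 min baseline, compound 0.03-40 uM, 40 min recording, 37 C. Spikes: 300-5000 Hz band-pass, threshold 8x rms noise. Readout: % change in network-burst spike fraction; loss direction vs DMSO.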

The nature of experiment [2]: CCTE_Shafer_MEA_acute_cross_correlation_area: CCTE's Neural Acute Assay for Area of Cross Correlation, Shafer Lab (AID 2284024).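 Note: area under pooled inter-electrode spike cross-correlation near zero lag as percent change from own baseline; curves fitted for loss of cross-correlation area so actives lower synchrony.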 An outline of the steps:
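Rat cortical cultures, DIV 13/15, MEA; spikes detected at 8x rms noise (300-5000 Hz band-pass). Compound 0.03-40 uM, ≥3 wells each. Readout: % change in pooled inter-electrode cross-correlation area vs own baseline; DMSO negative control.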

Experiment [3] in a line: CCTE_Shafer_MEA_acute_cross_correlation_HWHM: CCTE's Neural Acute Assay for Cross Correlation at Half Width at Half Maximum, Shafer Lab (AID 2284026).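 For outcome: spontaneous network firing of rat primary cortical neurons on multiwell microelectrode arrays.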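 Note: percent change per well from pre-dose baseline in spike cross-correlogram half width; hits are a decrease in cross-correlogram half width relative to DMSO.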 In a few lines: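 Read-out: half width at half maximum of action-potential cross-correlogram, percent change versus pre-treatment baseline, fitted in loss direction against DMSO. Rat cortical cultures, DIV 13 or 15, dosed 0.03-40 uM, 40-min recordings at 37 C.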

Experiment [4] can be described thus: CCTE_Shafer_MEA_acute_synchrony_index: CCTE's Neural Acute Assay for Synchrony, Shafer Lab (AID 2284027).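 Note: network synchrony index of spontaneous spiking in primary rat cortical neurons on MEAs; fitted for loss of signal so actives lower synchrony relative to DMSO.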 An outline of the steps:
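Primary rat cortical neurons on 48-well MEAs, dosed at 0.03–40 uM on DIV 13 or 15. Spikes are recorded for 40 min at 37C before and after exposure, and synchrony index (0–1) is expressed as percent change from baseline per well.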

A short description of experiment [5]: CCTE_Shafer_MEA_dev_firing_rate_mean: CCTE's Neural Network Formation Assay for Mean Firing Rate, Shafer Lab (AID 2284031).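 For AC50: curve fitted for loss of firing so AC50 reflects decreased mean firing rate.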 In a few lines:
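Primary rat cortical neurons on 48-well MEA plates, exposed from plating day 0 with dosing renewed on DIV 5 and 9. Mean well firing rate over active electrodes, recorded days 5, 7, 9, 12, summarised as trapezoidal AUC.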

Experiment [6] is described as follows: CCTE_Shafer_MEA_dev_per_burst_spike_percent: CCTE's Neural Network Formation Assay for Percent of Spikes in a Burst, Shafer Lab (AID 2284032).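 For AC50: fitted as a decrease in burst spike percentage below DMSO baseline.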 In a few lines:
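Rat primary cortical neurons on 16-electrode MEA wells, dosed from plating day 0 for 12 days with renewal on DIV 5 and 9; spikes-in-bursts percentage averaged over bursting electrodes, collapsed as AUC across days 5, 7, 9, 12; loss direction versus DMSO.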

The nature of experiment [7]: CCTE_Shafer_MEA_dev_active_electrodes_number: CCTE's Neural Network Formation Assay for Number of Active Electrodes, Shafer Lab (AID 2284040; active = hit-call score of the fitted dose curve at least 0.9, where 1 is the maximum;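 for AC50: potency for loss of active electrodes versus DMSO so lower counts are hits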). An outline of the steps:
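Primary rat cortical neurons on 16-electrode MEA wells, exposed from day 0 through day 12 with compound renewed at DIV 5 and 9 feeds. Active electrodes (mean firing ≥5 spikes/min) counted at DIV 5, 7, 9, 12; trapezoidal AUC across days, loss-of-signal versus DMSO.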

Experiment [8] can be described thus: CCTE_Deisenroth_AIME_384WELL_CTox_Inactive: Cytotoxicity Assessment (CTOX) in CCTE's 384-well Estrogen Receptor Transactivation Assay without AIME metabolic competence (metabolism negative), Deisenroth Lab (AID 2284039; active = hit-call score of the fitted dose curve at least 0.9, where 1 is the maximum;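 note: cell viability via live-cell protease substrate cleaved to fluorescent probe; loss of fluorescence signal means loss of viability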). In a few lines: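 Fluorescent protease-substrate viability readout after 24 h exposure of VM7Luc4E2 cells to conditioned medium. Chemicals (0.002–200 uM) first sat 2 h over alginate-water beads, no S9. Data fitted bidirectionally, loss of signal meaning viability loss.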

Experiment [9] concerns the target Estrogen receptor (Homo sapiens) (UniProt P03372). Kind of experiment: CCTE_Deisenroth_AIME_384WELL_LUC_Active: CCTE's 384-well Estrogen Receptor Transactivation Assay with AIME metabolic competence (ERTA luciferase; metabolism positive), Deisenroth Lab (AID 2284030; active = hit-call score of the fitted dose curve at least 0.9, where 1 is the maximum). An outline of the steps:
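Readout: bioluminescent luciferase induction in VM7Luc4E2 cells 24 hour after receiving medium from a 2 h rat hepatic S9 (induced, alginate microsphere) metabolism step. Concentrations 0.002 - 200 uM; activity scaled to 17beta-estradiol positive control.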

A short description of experiment [10]: CCTE_Deisenroth_AIME_384WELL_CTox_Active: Cytotoxicity Assessment (CTOX) in CCTE's 384-well Estrogen Receptor Transactivation Assay with AIME metabolic competence (metabolism positive), Deisenroth Lab (AID 2284037; active = hit-call score of the fitted dose curve at least 0.9, where 1 is the maximum;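 note: chemicals first conditioned 2 h by alginate-bound induced rat liver S9 before cells; activity means signal loss indicating cell death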). In a few lines:
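Chemicals pre-incubated 2 hours with alginate-immobilised phenobarbital/beta-naphthoflavone-induced male Sprague Dawley rat liver S9, then conditioned medium applied 24 hour to VM7Luc4E2 cells. Viability by fluorogenic protease substrate; 10-point series 0.002 - 200 uM.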

“And” between values parts separate entries of the source, which are not always exact repeats. Equal entries are not always repeated. Records with an inconclusive call do not appear. More than one record can exist for a structure, and the calls need not agree. The source made the active and inactive calls. Rule for the calls, unless noted: active = hit-call score of the fitted dose curve at least 0.9, where 1 is the maximum; inactive = score below 0.9.

Estrogen receptor (Homo sapiens), sequence (P03372 whole entry, looked up): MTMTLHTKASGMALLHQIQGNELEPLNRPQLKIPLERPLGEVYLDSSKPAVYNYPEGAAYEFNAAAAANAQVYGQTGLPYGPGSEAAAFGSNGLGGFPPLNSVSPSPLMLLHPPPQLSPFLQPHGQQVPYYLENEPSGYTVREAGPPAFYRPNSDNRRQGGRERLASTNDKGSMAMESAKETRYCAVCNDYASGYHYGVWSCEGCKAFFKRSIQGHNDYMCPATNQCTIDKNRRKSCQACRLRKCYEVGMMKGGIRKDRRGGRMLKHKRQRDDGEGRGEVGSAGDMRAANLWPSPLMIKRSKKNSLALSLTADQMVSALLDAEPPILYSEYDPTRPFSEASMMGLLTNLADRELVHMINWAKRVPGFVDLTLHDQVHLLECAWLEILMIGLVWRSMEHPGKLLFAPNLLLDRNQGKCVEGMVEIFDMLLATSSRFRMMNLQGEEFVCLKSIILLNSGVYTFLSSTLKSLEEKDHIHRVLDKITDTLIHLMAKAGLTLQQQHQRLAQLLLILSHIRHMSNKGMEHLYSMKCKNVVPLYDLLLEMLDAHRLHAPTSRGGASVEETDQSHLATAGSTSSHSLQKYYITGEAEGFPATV

Usually AC50 stands for the concentration at which the activity in the assay is half-maximal. With `CC1(C)C(C=C(Cl)Cl)C1C(=O)OC(C#N)c1ccc(F)c(Oc2ccccc2)c1` (centres undefined), the AC50 in experiment [1] was 171 nM (active) and 612 nM (active); in experiment [2], 20.3 nM (active) and 102 nM (active); in experiment [3], 15 µM (active); in [4] it was 117 nM (active) and 558 nM (active); in experiment [5] it was 1.15 µM (active) and 9.57 µM (active); in experiment [6], 2.63 µM (active) and 27.9 µM (active) and 19.5 µM (active). For the same compound, the AC50 in [7] is 10 µM (active) and 26.4 µM (active) and 10.4 µM (active). In addition, the result in experiment [3] and in [5] was inactive.

`COP(=S)(OC)Oc1ccc([N+](=O)[O-])cc1`: the compound was called inactive in [5] and in experiment [6]. Further, the AC50 in experiment [7] was 20.2 µM (active).

As for `N#CN`, the compound was classed as inactive in [1], in [2], in experiment [3] and in experiment [4].

Turning to `Oc1cc(Cl)ccc1Oc1ccc(Cl)cc1Cl`, the AC50 in experiment [1] is 5 µM (active); in experiment [3], 20 µM (active); in experiment [4], 5 µM (active); in experiment [5] it was 10 µM (active); in experiment [6], 10.2 µM (active); in experiment [7], 9.79 µM (active). Further, the compound was called inactive in [2] and in experiment [8].

As to `CNC(=O)Oc1ccccc1OC(C)C`, the compound was classed as inactive in [9].

For `CC(C)(C)C(O)/C(=C\c1ccc(Cl)cc1Cl)n1cncn1` (centres undefined), the AC50 in experiment [10] was 148 µM (active); in [8], 144 µM (active).

As to `O=C1c2ccccc2C(=O)N1SC(Cl)(Cl)Cl`, the AC50 in experiment [1] was 28.8 µM (active). Also, the compound was called inactive in experiment [2], in [3] and in experiment [4].

For the compound `CCC(C)Nc1c([N+](=O)[O-])cc(C(C)(C)C)cc1[N+](=O)[O-]` (centres undefined), the outcome in [1], in experiment [2], in experiment [3], in experiment [4], in [10] and in experiment [8] was inactive. For the same compound, in experiment [9], the half-maximal activity concentration (AC50) is 11.1 µM (active).

In the case of `CCCN(CCC)c1c([N+](=O)[O-])cc(C(F)(F)F)cc1[N+](=O)[O-]`, the AC50 in experiment [1] was 20 µM (active). Also, the outcome in experiment [2], in [3], in experiment [4] and in experiment [9] was inactive.

As for `CCC(C)(C)C(=O)OC1=C(c2ccc(Cl)cc2Cl)C(=O)OC12CCCCC2`, the compound was classed as inactive in experiment [1], in [2], in experiment [3], in [4], in experiment [5] and in experiment [6]. Moreover, the compound was called inactive in experiment [7]. Further, the AC50 is 20000 nM (active) in experiment [2], 0.106 µM (active) in experiment [3] and 5.2 µM (active) in experiment [4].

Take `O=C(O)CCCOc1ccc(Cl)cc1Cl`: the compound was classed as inactive in experiment [1], in experiment [2], in [3] and in [4].

In the case of `Cc1[nH]c(=O)n(C(C)(C)C)c(=O)c1Cl`, the compound was called inactive in [9], in experiment [10] and in experiment [8].

Turning to `O=C(O)COc1ccc(Cl)cc1Cl`, the outcome in [5], in [6] and in experiment [8] was inactive. Also, in experiment [7], the AC50 is 50 µM (active).

In the case of `CNC(=O)Oc1cccc(N=CN(C)C)c1`, the outcome in experiment [9], in experiment [10] and in [8] was inactive.

On to `Oc1ccc(Cl)cc1Cc1ccccc1`, for which the figures for the AC50 in experiment [1], in experiment [2] and in experiment [4] were 5.05 µM (active), 457 nM (active) and 5.05 µM (active), respectively.

As to `C[C@H]1[C@H](c2ccc(Cl)cc2)SC(=O)N1C(=O)NC1CCCCC1`, the compound was called inactive in [1], in experiment [2], in [9], in [10] and in [8]. For the same compound, the figures for the AC50 in experiment [3] and in experiment [4] were 23.5 µM (active) and 20 µM (active), respectively.

For `CC[C@H](C)[C@H]1O[C@]2(C=C[C@@H]1C)C[C@@H]1C[C@@H](C/C=C(\C)[C@@H](O[C@H]3C[C@H](OC)[C@@H](O[C@H]4C[C@H](OC)[C@@H](O)[C@H](C)O4)[C@H](C)O3)[C@@H](C)/C=C/C=C3\CO[C@@H]4[C@H](O)C(C)=C[C@@H](C(=O)O1)[C@]34O)O2` (tested in a mixture with another compound), the result in [1] was inactive. In addition, the AC50 in [2] was 2.77 nM (active); in [3] it was 0.0109 µM (active); in experiment [4] it was 0.165 µM (active); in experiment [5], 0.611 nM (active) and 1.02 nM (active); in experiment [6], 9.62 nM (active) and 1.82 nM (active); in experiment [7], 3.93 nM (active) and 1.65 nM (active).

Turning to `COP(=S)(OC)Oc1ccc(SC)c(C)c1`, the call in [1] and in experiment [2] was inactive. In addition, the AC50 was 31.2 µM (active) in experiment [3] and 29.1 µM (active) in experiment [4].

For `CCc1ccc(C(=O)NN(C(=O)c2cc(C)cc(C)c2)C(C)(C)C)cc1`, the call in [9], in [10] and in experiment [8] was inactive.

Consider `CCOC1Oc2ccc(OS(C)(=O)=O)cc2C1(C)C` (centres undefined), for which the AC50 in experiment [10] and in [8] was 100 µM (active) throughout.

In the case of `CC1(c2ccc(Oc3ccccc3)cc2)OC(=O)N(Nc2ccccc2)C1=O` (centres undefined), the AC50 in [5] was 8.59 µM (active); in experiment [6], 4.72 µM (active); in [7], 4.84 µM (active).

For the compound `OCCOc1ccccc1`, the AC50 in [9] was 34 µM (active). For the same compound, the compound was classed as inactive in [10] and in experiment [8].
